Data from PubChem BioAssay (Tox21).
Results filed as inconclusive are left out. Values without a mark were called inactive. Active and inactive are the calls of the source. The call rests on the fitted dose curve; in most records, active means well fitted curve in the direction sought with a large enough effect in the repeat runs; inconclusive means weak or mixed curves; inactive means no such curve, though single readings can be large; an effect the other way counts as inactive or inconclusive.

Test: A CellTox Green Cytotoxicity Assay to monitor cytotoxicity in HepG2 cells - 32 hour (AID 1224883); further: nearly all actives have a fitted effect of over 50% in size; further: potency means the concentration at half of the fitted maximal effect
Conditions: CellTox Green fluorescence; series mostly up to 76.8 µM; cytotoxicity increase: at the top concentration
Procedure, shortened: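 Cytotoxicity was tracked as dead-cell DNA fluorescence in HepG2 cells treated with test compounds at 37 C; each time-point value comes from one kinetic series spanning 0, 8, 16, 24, 32 and 40 h.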
On the % scale 0 is the no-effect control and ±100 the full control effect.

Structure (SMILES)	Potency	cytotoxicity increase
CC[C@]12CCCN3CCc4c(n(c5ccccc45)C(=O)C1)[C@@H]32	6.74 µM (active)	
Nc1nc(N)c2nc(CNc3ccc(C(=O)N[C@@H](CCC(=O)O)C(=O)O)cc3)cnc2n1		-1.05%
C=Cc1c(C)c2cc3[nH]c(cc4nc(cc5nc(cc1[nH]2)C(C)=C5CCC(=O)O)C(CCC(=O)O)=C4C)c(C)c3C=C		-21.8% [at 35.3 µM]
O=C(Cl)c1c(Cl)cccc1Cl		-14.2%
O=C(c1ccc(O)cc1)c1ccc(O)cc1		-0.89%
CCCCC(CC)COCCCN (stereo unspecified)		19.2%
O=c1[nH]cnc2ccccc12		1.3%
Nc1nc(CC(=O)O)cs1		-1.01%
Cc1ccc(C(=O)C(C)CN2CCCCC2)cc1 (stereo unspecified)		-14.9% [at 35.3 µM]
Oc1ccc(O)c2c(O)cccc12		-33%
CC/C(=C\C(=N/O)C(N)=O)C(C)[N+](=O)[O-] (stereo unspecified)		-11.3%
CCCCOC(=O)c1ccccc1C(=O)OCC(CC)CCCC (stereo unspecified)		-0.664%
O=C=NC1CCC(CC2CCC(N=C=O)CC2)CC1 (stereo unspecified)		19.9%
CCOc1cc(OCC)c(C(=O)CCC(=O)O)cc1OCC		-7.91% [at 35.3 µM]
O=CNc1ccccc1		0.103%
CCOc1nc2cccc(C(=O)O)c2n1Cc1ccc(-c2ccccc2-c2nn[nH]n2)cc1		-12% [at 35.3 µM]
CCCCCCc1ccc(N)cc1	49 µM (active)	
O=C(O)Cc1cc(I)c(Oc2ccc(O)c(I)c2)c(I)c1		-8.76%

Test: A CellTox Green Cytotoxicity Assay to monitor cytotoxicity in HEK293 cells - 8 hour (AID 1224884); further: nearly all actives have a fitted effect of over 35% in size
Conditions: CellTox Green fluorescence; series mostly up to 76.8 µM; cytotoxicity increase: at the top concentration
Procedure, shortened: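 Real-time, in one plate: 600 HEK293 cells/well with dead-cell DNA dye, pinned compound after 5 h, 37 C incubation over 40 h; viable cells give no appreciable fluorescence.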

Structure (SMILES)	cytotoxicity increase
c1ccc(CNCc2ccccc2)cc1	-1.86%
O=C1Nc2cc(Cl)ccc2Oc2ccccc21	2.62% [at 35.3 µM]
CCN(CC)C(C)CN1c2ccccc2Sc2ccccc21 (stereo unspecified)	-28.6% [at 35.3 µM]
CC(=O)CC(=O)c1ccccc1	4.52%
Cn1c(NCCN(CCO)CCCc2ccc([N+](=O)[O-])cc2)cc(=O)n(C)c1=O	12.8% [at 35.3 µM]
CCN1CCC[C@H]1CNC(=O)c1c(OC)ccc(Br)c1OC	-2.81% [at 35.3 µM]
CN1CCC(=C2c3ccccc3C=Cc3ccccc32)CC1	-1.76% [at 35.3 µM]
CC[C@@H]1C[C@H](N(Cc2cc(C(F)(F)F)cc(C(F)(F)F)c2)C(C)=O)c2cc(C(F)(F)F)ccc2N1C(=O)OC(C)C	-0.159%
Cn1c(N)nc2nc[nH]c2c1=O	2.24%
CC(C)CCCCCCOC(=O)c1ccc(C(=O)OCCCCCCC(C)C)c(C(=O)OCCCCCCC(C)C)c1	5.65%
CC(=O)/C=C/C1C(C)=CCCC1(C)C (stereo unspecified)	-2.29%
SC1CCCC1	-5.94%
CC(C)(C)C(=O)OCOP(=O)(COCCn1cnc2c(N)ncnc21)OCOC(=O)C(C)(C)C	-1.26% [at 35.3 µM]
CN(C(=O)CCCOc1ccc2[nH]c(=O)ccc2c1)C1CCCCC1	2.26% [at 35.3 µM]
CCCOc1ccc2nc(NC(=O)OC)[nH]c2c1	-2.63% [at 35.3 µM]
O=C1[C@H](CC[C@H](O)c2ccc(F)cc2)[C@@H](c2ccc(O)cc2)N1c1ccc(F)cc1	3.72% [at 35.3 µM]
Nc1nc(N)c(-c2ccccc2)s1	-8.34% [at 35.3 µM]
C=CC(=O)OCCOC(=O)CCC(=O)O	-5.86%
O=C(CC(=O)c1ccccc1)c1ccccc1	0.146%
COC(=O)C(C)=O	-8.59%

Structure (SMILES)	cytotoxicity increase
CN(C)C/C=C(/c1ccc(Br)cc1)c1cccnc1	5.99% [at 35.3 µM]
CC[C@]12CCCN3CCc4c(n(c5ccccc45)C(=O)C1)[C@@H]32	2.68% [at 35.3 µM]
Nc1nc(N)c2nc(CNc3ccc(C(=O)N[C@@H](CCC(=O)O)C(=O)O)cc3)cnc2n1	-0.522%
C=Cc1c(C)c2cc3[nH]c(cc4nc(cc5nc(cc1[nH]2)C(C)=C5CCC(=O)O)C(CCC(=O)O)=C4C)c(C)c3C=C	-9.77% [at 35.3 µM]
O=C(Cl)c1c(Cl)cccc1Cl	0.848%
O=C(c1ccc(O)cc1)c1ccc(O)cc1	3.27%
CCCCC(CC)COCCCN (stereo unspecified)	6.56%
O=c1[nH]cnc2ccccc12	12.4%
Nc1nc(CC(=O)O)cs1	-8.79%
Cc1ccc(C(=O)C(C)CN2CCCCC2)cc1 (stereo unspecified)	1.15% [at 35.3 µM]
Oc1ccc(O)c2c(O)cccc12	-8.69%
CC/C(=C\C(=N/O)C(N)=O)C(C)[N+](=O)[O-] (stereo unspecified)	-2.52%
CCCCOC(=O)c1ccccc1C(=O)OCC(CC)CCCC (stereo unspecified)	14.1%
O=C=NC1CCC(CC2CCC(N=C=O)CC2)CC1 (stereo unspecified)	-7.48%
CCOc1cc(OCC)c(C(=O)CCC(=O)O)cc1OCC	-0.31% [at 35.3 µM]
O=CNc1ccccc1	0.114%
CCOc1nc2cccc(C(=O)O)c2n1Cc1ccc(-c2ccccc2-c2nn[nH]n2)cc1	-29.7% [at 35.3 µM]
CCCCCCc1ccc(N)cc1	5.41%
O=C(O)Cc1cc(I)c(Oc2ccc(O)c(I)c2)c(I)c1	2.86%

Test: qHTS RealTime-Glo MT Cell Viability Assay in HepG2 cells - 16 hour (AID 1224885); further: nearly all actives have a fitted effect of over 50% in size
Conditions: RealTime-Glo luminescence; series mostly up to 76.8 µM; activity change, negative = cytotoxic: at the top concentration
Procedure, shortened: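 Tox21 10K library screened in qHTS format on HepG2 cells carrying RealTime-Glo reagents. Compounds were added after a 5 h preincubation, and the luminescent signal from continuous culture was measured repeatedly during 40 h treatment.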

Structure (SMILES)	activity change, negative = cytotoxic
c1ccc(CNCc2ccccc2)cc1	1.32%
O=C1Nc2cc(Cl)ccc2Oc2ccccc21	-4.96% [at 35.3 µM]
CCN(CC)C(C)CN1c2ccccc2Sc2ccccc21 (stereo unspecified)	-3.28% [at 35.3 µM]
CC(=O)CC(=O)c1ccccc1	2.33%
Cn1c(NCCN(CCO)CCCc2ccc([N+](=O)[O-])cc2)cc(=O)n(C)c1=O	-1.26% [at 35.3 µM]
CCN1CCC[C@H]1CNC(=O)c1c(OC)ccc(Br)c1OC	1.12% [at 35.3 µM]
CN1CCC(=C2c3ccccc3C=Cc3ccccc32)CC1	-19% [at 35.3 µM]
CC[C@@H]1C[C@H](N(Cc2cc(C(F)(F)F)cc(C(F)(F)F)c2)C(C)=O)c2cc(C(F)(F)F)ccc2N1C(=O)OC(C)C	-11.3%
Cn1c(N)nc2nc[nH]c2c1=O	1.62%
CC(C)CCCCCCOC(=O)c1ccc(C(=O)OCCCCCCC(C)C)c(C(=O)OCCCCCCC(C)C)c1	2.34%
CC(=O)/C=C/C1C(C)=CCCC1(C)C (stereo unspecified)	-2.87%
SC1CCCC1	-0.484%
CC(C)(C)C(=O)OCOP(=O)(COCCn1cnc2c(N)ncnc21)OCOC(=O)C(C)(C)C	-7.61% [at 35.3 µM]
CN(C(=O)CCCOc1ccc2[nH]c(=O)ccc2c1)C1CCCCC1	-8.78% [at 35.3 µM]
CCCOc1ccc2nc(NC(=O)OC)[nH]c2c1	-5.65% [at 35.3 µM]
O=C1[C@H](CC[C@H](O)c2ccc(F)cc2)[C@@H](c2ccc(O)cc2)N1c1ccc(F)cc1	-19.6% [at 35.3 µM]
Nc1nc(N)c(-c2ccccc2)s1	0.93% [at 35.3 µM]
C=CC(=O)OCCOC(=O)CCC(=O)O	-6.9%
O=C(CC(=O)c1ccccc1)c1ccccc1	-19.5%
COC(=O)C(C)=O	4.21%

Structure (SMILES)	activity change, negative = cytotoxic
CN(C)C/C=C(/c1ccc(Br)cc1)c1cccnc1	0.25% [at 35.3 µM]
CC[C@]12CCCN3CCc4c(n(c5ccccc45)C(=O)C1)[C@@H]32	-16.9% [at 35.3 µM]
Nc1nc(N)c2nc(CNc3ccc(C(=O)N[C@@H](CCC(=O)O)C(=O)O)cc3)cnc2n1	0.448%
C=Cc1c(C)c2cc3[nH]c(cc4nc(cc5nc(cc1[nH]2)C(C)=C5CCC(=O)O)C(CCC(=O)O)=C4C)c(C)c3C=C	-8.44% [at 35.3 µM]
O=C(Cl)c1c(Cl)cccc1Cl	-0.0574%
O=C(c1ccc(O)cc1)c1ccc(O)cc1	-8.35%
CCCCC(CC)COCCCN (stereo unspecified)	0.587%
O=c1[nH]cnc2ccccc12	-0.589%
Nc1nc(CC(=O)O)cs1	-5.95%
Cc1ccc(C(=O)C(C)CN2CCCCC2)cc1 (stereo unspecified)	4.12% [at 35.3 µM]
Oc1ccc(O)c2c(O)cccc12	-6.34%
CC/C(=C\C(=N/O)C(N)=O)C(C)[N+](=O)[O-] (stereo unspecified)	-0.672%
CCCCOC(=O)c1ccccc1C(=O)OCC(CC)CCCC (stereo unspecified)	-4.91%
O=C=NC1CCC(CC2CCC(N=C=O)CC2)CC1 (stereo unspecified)	-1.35%
CCOc1cc(OCC)c(C(=O)CCC(=O)O)cc1OCC	3.36% [at 35.3 µM]
O=CNc1ccccc1	-0.311%
CCOc1nc2cccc(C(=O)O)c2n1Cc1ccc(-c2ccccc2-c2nn[nH]n2)cc1	-0.0554% [at 35.3 µM]
CCCCCCc1ccc(N)cc1	-10.6%
O=C(O)Cc1cc(I)c(Oc2ccc(O)c(I)c2)c(I)c1	1.68%
